# Assay results taken from PubChem BioAssay AID588727 (Southern Research Specialized Biocontainment Screening …, 2011).
# Among all 350,000 compounds or so, about 450 (0.13%) were called active. How the calls were made is not given here. These entries were drawn from the full list. Potency and affinity values are given separately. Where a SMILES comes first, the peptide text is derived from it. The star is where a group is joined. CH2Cl = ClC*
# Assay: inhibitors of VEEV TC-83 cytopathic effect, confirmation, Vero cells (AID 588727)
# Details: VEEV TC-83 cytopathic effect inhibition, at 20 µM
# [1] = stronger effect = higher value unless noted
# [2] = measured here: 10K pilot screen inhibition, stronger effect = higher value
smiles,measurement,setting,value
CCOC(=O)N1CCN(C(=O)CCNS(=O)(=O)c2ccccc2)CC1,inhibition,[1],1.37% (inactive)
CCOC(=O)c1[nH]c(COC(=O)c2ccccc2NC(=O)c2ccco2)c(C(=O)OCC)c1C,inhibition,stronger effect = higher value,1.08% (inactive)
same,inhibition,[2],3.34%
CCCCN(C(=O)CSc1nc(CCC)cc(=O)[nH]1)c1c(N)n(Cc2ccccc2)c(=O)[nH]c1=O,inhibition,[1],0.91% (inactive)
O=c1oc(C2(O)CCCCC2)cc2ccccc12,inhibition,[1],0.11% (inactive)
O=c1oc(C2(O)CCCCC2)cc2ccc(Br)cc12,inhibition,stronger effect = higher value,0.16% (inactive)
same,inhibition,[2],1.56%
COc1ccc(OC)c(NC(=O)c2ccc3c(c2)OCO3)c1,inhibition,[1],inactive
CCCc1nc2c(s1)CCc1onc(-c3cccc([N+](=O)[O-])c3)c1-2,inhibition,[1],0.11% (inactive)
CN1CCN(c2ccc(NC(=O)c3ccc(-c4ccc(Br)cc4)o3)cc2)CC1,inhibition,[1],9.39% (inactive)
CN1CCN(c2ccc(NC(=O)c3ccc(-c4ccc(Cl)cc4)o3)cc2)CC1,inhibition,[1],10.7% (inactive)
O=C(CN(C(=O)c1csnn1)c1cccc(C(F)(F)F)c1)NCCc1ccccc1,inhibition,[1],inactive
O=[N+]([O-])c1cccc(C2=NC(c3ccccc3)CO2)c1 (configuration not stated),inhibition,[1],0.23% (inactive)
O=[N+]([O-])c1ccc(-[n+]2c(-c3ccccc3)cc(-c3ccccc3)cc2-c2ccccc2)cc1,inhibition,[1],2.23% (inactive)
O=C1CCC(C(=O)N2CCN(c3ccc(F)cc3)CC2)CN1CC1CCCCC1 (configuration not stated),inhibition,[1],0.83% (inactive)
Cc1onc(-c2ccccc2)c1C(=O)NNC(=S)NC(=O)c1ccc(Br)cc1,inhibition,[1],3.29% (inactive)
Cc1onc(-c2ccccc2)c1C(=O)NC(=S)NNC(=O)c1ccc(O)cc1O,inhibition,[1],12.2% (inactive)
Nc1nnnn1/N=C/C(Br)=C/c1ccccc1,inhibition,[1],12.1% (inactive)
BrC(=C\c1ccccc1)/C=N/n1cnnc1,inhibition,[1],5.75% (inactive)
Cc1ccc(-c2cc(C(F)F)n3ncc(C(=O)N4CCN(c5ccccn5)CC4)c3n2)cc1,inhibition,[1],8.27% (inactive)
O=C(NCc1ccccc1)c1ncn[nH]1,inhibition,[1],inactive
O=C(Nc1ccccc1Cl)C1CCCN(S(=O)(=O)c2ccc(-n3cnnn3)cc2)C1 (configuration not stated),inhibition,[1],0.96% (inactive)
COc1cccc(-c2ccc(NC(=O)C3CCCN(Cc4cnc(C)s4)C3)cc2)c1 (configuration not stated),inhibition,[1],2.02% (inactive)
COc1cccc(-c2ccc(NC(=O)C3CCCN(Cc4cnn(C(C)C)c4)C3)cc2)c1 (configuration not stated),inhibition,[1],21.3% (inactive)
COc1cccc(-c2ccc(NC(=O)C3CCCN(Cc4cnn(C)c4C)C3)cc2)c1 (configuration not stated),inhibition,[1],23.7% (inactive)
Cc1ncc(CN2CCCC(C(=O)Nc3ccc(-c4ccco4)cc3)C2)n1C (configuration not stated),inhibition,[1],5.05% (inactive)
Cc1ncc(CN2CCCC(C(=O)Nc3ccc(-c4cccc(F)c4)cc3)C2)cn1 (configuration not stated),inhibition,[1],5.3% (inactive)
Cn1cc(CN2CCC(C(=O)Nc3cccc(-c4cccc(F)c4)c3)CC2)cn1,inhibition,[1],5.64% (inactive)
COC(=O)C(O)(c1ccc(N(C)C(=O)c2ccc(Cl)c(Cl)c2)cc1)C(F)(F)F (configuration not stated),inhibition,[1],0.88% (inactive)
CCOC(=O)c1c(S(=O)(=O)N2c3ccccc3CC2C)c(C)n(C)c1C (configuration not stated),inhibition,[1],inactive
Cc1c(NC(=O)c2ccc(Br)s2)c(=O)n(-c2ccccc2)n1C,inhibition,[1],0.26% (inactive)
O=C(N[C@@H](Cc1ccccc1)C(=O)CCl)OCc1ccccc1,inhibition,[1],8.46% (inactive)
CC(=O)NC(CC(C)C)C(=O)NC(Cc1ccccc1)C(=O)CCl (stereo not drawn) (Ac-Leu-Phe-CH2Cl; configuration not given here),inhibition,[1],6.56% (inactive)
Cc1nc(-c2ccc(Cl)cc2)sc1C1(C)CC(c2cccc(F)c2)=NO1 (configuration not stated),inhibition,[1],2.59% (inactive)
C[C@]12CCC(O)CC1CCC1C2CC[C@]2(C)C(c3cc(C(F)(F)F)n[nH]3)CCC12 (some centres not stated),inhibition,[1],inactive
CN(C)CCNC(=O)c1ccccc1-c1cc2ccccc2c(=O)o1,inhibition,[1],0.53% (inactive)
COc1ccc(C(=O)Nc2cc3c(cc2OC)CCCC3)cc1Br,inhibition,[1],1.28% (inactive)
COc1cc2c(cc1NC(=O)c1cccc(F)c1)CCCC2,inhibition,[1],0.61% (inactive)
CCOc1ccc(NC(=O)CN(C)C(=O)CCc2nc3ccccc3c(=O)[nH]2)cc1OCC,inhibition,[1],inactive
CC1(C)Cc2cccc(OCC(=O)Nc3cccnc3)c2O1,inhibition,[1],7.7% (inactive)
CC1(C)Cc2cccc(OCC(=O)Nc3nccs3)c2O1,inhibition,[1],7.27% (inactive)
CCCC(=O)C1C(=O)CC(CC(C)SCC)CC1=O (configuration not stated),inhibition,[1],0.43% (inactive)
O=C1/C(=C/c2cccnc2)Oc2cc(OS(=O)(=O)c3ccc(F)cc3)ccc21,inhibition,[1],0.87% (inactive)
CC(=O)c1c(C)[nH]c(C(=O)NC2CCSc3ccccc32)c1C (configuration not stated),inhibition,[1],4.81% (inactive)
CCc1c(C(=O)NC2CCCCC2)[nH]c(C)c1C(C)=O,inhibition,[1],inactive
COc1ccc(N2C(=O)CC(N3CCN(c4ccc(Cl)cc4)CC3)C2=O)cc1 (configuration not stated),inhibition,[1],0.34% (inactive)
O=C(Cc1coc2ccc3ccccc3c12)Nc1nccs1,inhibition,[1],2.66% (inactive)
CCc1nnc(NC(=O)Cc2c[nH]c3ccccc23)s1,inhibition,[1],0.4% (inactive)
Cc1cc2occ(CC(=O)Nc3nnc(C4CC4)s3)c2cc1C,inhibition,[1],0.7% (inactive)
CCC(CC)c1nnc(NC(=O)Cc2c[nH]c3ccccc23)s1,inhibition,[1],3.52% (inactive)
CC(=O)c1cccc(N=Cc2c(O)c3ccccc3oc2=O)c1,inhibition,[1],8.95% (inactive)
Cc1[nH]c2ccccc2c1C(C[N+](=O)[O-])c1ccco1 (configuration not stated),inhibition,[1],1.43% (inactive)
COc1cc(S(=O)(=O)N2CCN(C)CC2)c(OC)cc1Cl,inhibition,[1],inactive
COCCC(=O)NC12CC3CC(CC(C3)C1)C2,inhibition,[1],inactive
O=C(CNCCO)NC12CC3CC(CC(C3)C1)C2,inhibition,[1],2.6% (inactive)
Oc1ccc(N=Nc2n[nH]c(-c3ccc(Cl)cc3)n2)cc1,inhibition,[1],1.16% (inactive)
Oc1ccc(Cl)cc1N=Nc1ccccc1,inhibition,[1],inactive
COc1ccccc1-c1n[nH]c(=S)o1,inhibition,[1],0.85% (inactive)
CC(=O)Nc1ccc(S(=O)(=O)N2CCCc3ccccc32)cc1,inhibition,[1],inactive
COC(=O)Nc1ccc(S(=O)(=O)N2CCCc3ccccc32)cc1,inhibition,[1],inactive
O=C(O)c1ccc(Sc2ccccn2)c([N+](=O)[O-])c1,inhibition,[1],0.39% (inactive)
N/C(CS(=O)(=O)c1ccccc1)=N\OC(=O)c1ccc(F)cc1,inhibition,[1],1.85% (inactive)
c1ccc(Oc2nc(NCc3ccco3)nc(NCc3ccco3)n2)cc1,inhibition,[1],4.2% (inactive)
Cc1ccc(S(=O)(=O)Nc2cccc3cccnc23)cc1,inhibition,[1],5.25% (inactive)
Cc1ccc(NS(=O)(=O)c2cccc3cccnc23)c(Cl)c1,inhibition,[1],1.97% (inactive)
O=S1(=O)N=C2CCCCCN2C(c2ccc(Cl)cc2)N1 (configuration not stated),inhibition,[1],0.81% (inactive)
CCCCN1C(Nc2ccccc2)=NC[C@@H]1C,inhibition,[1],0.29% (inactive)
COc1ccc(C(C(=O)NC2CCCC2)N(C(=O)c2ccco2)c2ccc(OC)c(OC)c2)cc1 (configuration not stated),inhibition,[1],0.66% (inactive)
CC(C)NC(=O)N(C)C[C@@H]1Oc2c(NS(=O)(=O)c3ccccc3)cccc2C(=O)N([C@@H](C)CO)C[C@@H]1C,inhibition,[1],0.31% (inactive)
O=c1nc(/C=C/c2ccc(O)c(O)c2)oc2ccccc12,inhibition,[1],1.28% (inactive)
COc1ccc(/C=C/c2nc3ccccc3c(=O)o2)cc1,inhibition,[1],3.84% (inactive)
O=C1NC(=O)c2cc(NC(=O)c3cccc4ccccc34)ccc21,inhibition,[1],2.09% (inactive)
C[C@]1(O)CCC2C3CC[C@@H]4CC(=O)CC[C@]4(C)C3CC[C@@]21C (some centres not stated),inhibition,[1],inactive
CC12CCC(=O)CC1CCC1C2CCC2(C)C1CCC2(O)C(=O)CO (configuration not stated),inhibition,[1],10.6% (inactive)
Cn1cc(CN2CCC(CO)CC2)c(-c2ccc(Oc3ccccc3)cc2)n1,inhibition,[1],0.54% (inactive)
Cn1cc(CN2CCC(O)CC2)c(-c2ccc(Oc3ccccc3)cc2)n1,inhibition,[1],1.33% (inactive)
COc1cccc(CN2CC(C(=O)NCCCn3ccnc3C)CCC2=O)c1 (configuration not stated),inhibition,[1],0.67% (inactive)
CC(C)c1nnc(SCC(=O)N2CCc3ccccc32)n1N,inhibition,[1],inactive
COc1ccc(/C=C/C(=O)c2c(C)nc3ccccn23)cc1,inhibition,[1],5.86% (inactive)
C/C(=N\NC(=O)c1c(C)nc2ccccn12)c1cccc([N+](=O)[O-])c1,inhibition,[1],0.31% (inactive)
Cc1ccc(S(=O)(=O)NNC(=O)c2sc(NS(=O)(=O)c3ccccc3)nc2C)cc1,inhibition,[1],2.55% (inactive)
COc1ccc(CNC(=O)C(C)Sc2nc3ccccc3c(=O)n2CCCN2CCOCC2)cc1 (configuration not stated),inhibition,[1],0.34% (inactive)
CC(=O)c1cccc(NC(=O)CSc2nc3ccccc3c(=O)n2CCCN2CCOCC2)c1,inhibition,[1],8.56% (inactive)
Cc1ccc2nnnc(-c3ccccc3)c2c1,inhibition,[1],0.17% (inactive)
c1ccc(-c2nnnc3ccccc23)cc1,inhibition,[1],0.46% (inactive)
COC(c1ccccc1)c1nc2ccccc2[nH]c1=O (configuration not stated),inhibition,[1],0.57% (inactive)
O=C(CCCSc1nc2ccccc2[nH]1)Nc1ccccc1,inhibition,[1],inactive
COc1cc(NC(=S)NC(=O)c2cc(C)cc(C)c2)ccc1NC(=O)c1cccs1,inhibition,[1],8.93% (inactive)
COc1cc(NC(=S)NC(=O)c2c(OC)cccc2OC)ccc1NC(=O)c1cccs1,inhibition,[1],3.81% (inactive)
Cc1ccc(Cl)cc1Nc1nc(N2CCOCC2)nc(N2CCOCC2)n1,inhibition,[1],inactive
Cc1ccc(C(=O)CC(=O)c2cccc(F)c2)c(O)c1,inhibition,[1],1.73% (inactive)
CC(C)(C)c1ccc(C(=O)CC(=O)c2cc(Cl)ccc2O)cc1,inhibition,[1],1.44% (inactive)
Cc1ccc(O)c(C(=O)CC(=O)c2ccc(C(C)(C)C)cc2)c1,inhibition,[1],2.3% (inactive)
O=C(CC(=O)c1ccccc1O)c1cccc(F)c1,inhibition,[1],2.48% (inactive)
CCN(CC)C(=O)Cn1cc(S(=O)(=O)CC(=O)N2CCOCC2)c2ccccc21,inhibition,[1],1.34% (inactive)
CCc1cccc(CC)c1-n1c(SCc2cc(=O)n3ccsc3n2)nnc1-c1cccnc1,inhibition,[1],inactive
CN(C(=O)COC(=O)/C=C/c1ccc(S(=O)(=O)N2CCc3ccccc32)cc1)C1CCS(=O)(=O)C1 (configuration not stated),inhibition,[1],0.84% (inactive)
